Test results: PubChem BioAssay (NCATS)
Values joined by “and” are separate entries in the source; they are usually repeats but may differ in a detail not shown here. Identical values can stand only once. Records with an inconclusive call do not appear. A number with no mark means an inactive call. Active and inactive are the calls of the source. The call rests on the fitted dose curve; in most records, active means well fitted cell-killing curve with a large enough effect; inconclusive means small, poorly fitted or top-dose-only effect; inactive means flat fitted curve, though single readings scatter.

Assay: Cellular viability qHTS for adrenocortical cancer (ACC) cell line SW-13 (AID 1963989); further: nearly all actives have a fitted effect of over 65% in size;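 on activity (max response): cells grown in serum-free medium with ITS supplement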
Settings: SW-13 ACC cells viability, CellTiter-Glo, 48 h; activity (max response): stronger effect = lower value
Description: PI: Naris Nilubol, MD Surgical Oncology Program, National Cancer Institute (NCI) National Institute of Health (NIH), Bethesda, Maryland Adrenocortical cancer (ACC) is a rare malignancy with poor survival outcomes and few treatment options. Currently, mitotane is the only FDA-approved therapy for ACC. Although adjuvant radiation therapy is rarely utilized, it has the potential to improve survival in select cases. Through a quantitative high-throughput drug screen (qHTS), we identified auranofin (AF), a thioredoxin reductase (TXNRD) inhibitor, as a promising candidate drug. This study aims to evaluate whether AF can enhance the efficacy of radiation therapy in the treatment of ACC. Two human ACC cell lines, SW-13 and NCI-H295R, were screened using the National Center for Advancing Translational Sciences (NCATS) Pharmaceutical Collection (NPC) and the Mechanism Interrogation PlatE (MIPE) library (~4,991 compounds). CellTiter-Glo (Cat # G7570, Promega, Madison, WI) was utilized to measure cell viability. Described herein are the results of the corresponding viability assay.
PROTOCOL TABLE (as described by Inglese J, Shamu CE and Guy RK. 2007) SEQUENCE No. (e.g., 1, 2, 3, etc.); […] (e.g., Cells, Incubation, Reagent, etc.); VALUE; DESCRIPTION. 1; Cells; 5 uL; white, solid-bottom, 1536-well tissue-culture treated plates. 2; Time; overnight culture at 37C with 5% CO2. 3; Compounds and control; 23 nL; Kalypsis pin tool (Wako USA) equipped with a 1536-well pin head to transfer to the assay plates. 4; Time; 48 hours; 37C with 5% CO2. 5; Reagent; 4 uL; CellTiter-Glo luminescent substrate mix. 6; Time; 20 min at room temperature. 7; Detection; Luminescence; ViewLux plate reader NOTES (numbers refer to Sequence numbers above) 1. SW13 cells were harvested from a T175 flask and resuspended in ITS-supplemented DMEM serum-free medium at a concentration of 300 000 cells/mL. Then 5 uL of resuspended cells were dispensed into each well of white, solid-bottom, 1536-well tissue-culture-treated plates using a multidrop combi dispenser. The plates were covered with stainless steel gasket lids. 2-3. The plates were cultured overnight at 37C with 5% CO2. Twenty-three nL of compounds (eight selected concentrations from the NPC / MIPE) or positive control (10 mM stock of bortezomib) in DMSO was transferred to each well of the assay plate using a pin tool (Kalypsys, San Diego, CA, USA). The final concentration of the compounds in the 5 uL assay volume ranged from 0.5 nM to 46 uM. 4-6. After 48 hours of incubation at 37C and 5% CO2, 4 uL of CellTilter-Glo luminescent substrate mix (Promega, Madison, WI, USA) was added to each well. Then the plates were incubated for 20 minutes at room temperature. 7. After incubation, luminescence was measured using a ViewLux plate reader (PerkinElmer, Waltham, MA, USA) with a clear filter was used to measure the number of metabolically competent cells. To determine compound activity in the qHTS assay, the titration-response data for each sample was plotted and modeled by a four-parameter logistic fit yielding IC50 and efficacy (maximal response) values. […] REFERENCES: Inglese J, Shamu CE and Guy RK, Reporting data from high throughput screening of small molecule libraries, Nature Chemical Biology, 2007, 3(8): 438-441. doi.org/10.1038/nchembio0807-438.
On the % scale 0 is the no-effect control and ±100 the full control effect.

| Compound | activity (max response) | Potency |
| --- | --- | --- |
| CC(C)(Oc1ccc(C2CC2(Cl)Cl)cc1)C(=O)O (stereo not given) | 13.8% and -14.2% |  |
| CCOC(=O)C1=C(C)NC2=C(C(=O)CC(C)(C)C2)C1c1ccc(-c2ccccc2)cc1 (stereo not given) | -12.6% |  |
| NCC1CCN(c2nccc(-c3ccc4ccccc4c3)n2)CC1 |  | 22.4 µM (active) |
| O=C(Cn1ccnc1[N+](=O)[O-])NCc1ccccc1 | -1.05% |  |
| O=C(O)[C@@H](O)[C@H](O)[C@H](O)[C@@H](O)C(=O)O | 9.05% |  |
| CCc1cc(C(N)=S)ccn1 | 3.73% and -4.72% |  |
| CN(C)CCN(C)C(=O)c1ccc(NC(=O)Nc2ccc(-c3nc(N4CCOCC4)c4ccn(CC(F)(F)F)c4n3)cc2)cc1 |  | 0.708 µM (active) |
| C[C@@H]1CCC[C@H](C)N1 | 4.32% |  |
| Cc1cc(O[C@@H](CCC(F)(F)F)c2ccc(C(=O)NCCC(=O)O)cc2)cc(C)c1-c1ccc(C(C)(C)C)cc1 |  | 25.1 µM (active) |
| CNC(=O)c1cc(Oc2ccc(NC(=O)Nc3ccc(Cl)c(C(F)(F)F)c3)c(F)c2)ccn1 |  | 3.98 µM (active) |
| CCCCCC1Nc2cc(C(F)(F)F)c(S(N)(=O)=O)cc2S(=O)(=O)N1 (stereo not given) | 4.72% |  |
| COc1cc2nc(Cl)nc(N)c2cc1OC | 1.23% |  |
| C#Cc1cccc(Nc2ncnc3cc(OC)c(OCCCCCCC(=O)NO)cc23)c1 |  | 1.78 µM (active) |
| C=CC(=O)N1CC[C@@H](Oc2nc(Nc3ccc(N4CCC(N5CCN(C)CC5)CC4)cc3)c(C(N)=O)nc2CC)C1 |  | 1.43 µM (active) |
| Cc1ccc(-c2ncc(Cl)cc2-c2ccc(S(C)(=O)=O)cc2)cn1 | 3.04% and -7.76% |  |
| CC1COC2(CCN(c3nc(=O)c4cc(C(F)(F)F)cc([N+](=O)[O-])c4s3)CC2)O1 (stereo not given) | -6.91% |  |
| CN1CCN(C2=Nc3cc(Cl)ccc3Nc3ccccc32)CC1 | -14.9% |  |
| CCCCN(CCCC)CCC(O)c1cc2c(Cl)cc(Cl)cc2c2cc(C(F)(F)F)ccc12 (stereo not given) |  | 5.8 µM (active) |
| O=C1C(CCS(=O)c2ccccc2)C(=O)N(c2ccccc2)N1c1ccccc1 (stereo not given) | 7.53% |  |
| CC(=O)c1ccc(O)c(C(N)=O)c1 | 17.1% |  |

| Compound | activity (max response) | Potency |
| --- | --- | --- |
| CCOc1ccccc1C(N)=O | 2.11% |  |
| NC1CCN(c2nc3c(cc2F)c(=O)c(C(=O)O)cn3-c2ccc(F)cc2F)C1 (stereo not given) | -6.92% |  |
| CCCC(O)C(CC)CO (stereo not given) | 8.36% |  |
| CC(C)NC(=O)N1CC[C@H](N=C2Nc3cc(F)ccc3N(CC(F)F)c3ccc(Cl)cc32)C1 | -16% |  |
| Cc1ncc([N+](=O)[O-])n1C | 9.67% |  |
| NC(=O)C(=O)N/N=C/c1ccc([N+](=O)[O-])o1 | -15.1% |  |
| COC(=O)N[C@@H](C)CNc1nccc(-c2cn(C(C)C)nc2-c2cc(Cl)cc(NS(C)(=O)=O)c2F)n1 | -16% |  |
| CCCc1cc(=O)[nH]c(=S)[nH]1 | 3.86% and 14.9% |  |
| O=C1C(c2c(O)[nH]c3ccccc23)=Nc2ccccc21 | -5.8% |  |
| COc1ccc2c(c1)CC[C@@H]1[C@@H]2CC[C@]2(C)[C@@H](NCCCCCCN3C(=O)C=CC3=O)CC[C@@H]12 | -14.7% |  |
| Cc1ccccc1N1C(=O)c2cc(S(N)(=O)=O)c(Cl)cc2NC1C (stereo not given) | 17.3% |  |
| CN(C)C(=O)Oc1cccc([N+](C)(C)C)c1 | 16.2% |  |
| Cc1cc(Nc2cc(N)ncn2)c(=O)n2c1C(=O)NC21CCCCC1 | 0.221% |  |
| Cc1c(CN2CCC(Nc3ncnc4sc(CC(F)(F)F)cc34)CC2)ccc2c1cc(C#N)n2Cc1cn[nH]c1 |  | 4.47 µM (active) |
| Cc1c(F)ccc(C(=O)Nc2cc([N+](=O)[O-])ccc2N2CCN(C)CC2)c1Cl | -19.1% |  |
| CC1(C)O[C@@H]2C[C@H]3[C@@H]4CCC5=CC(=O)CC[C@]5(C)[C@@]4(F)[C@@H](O)C[C@]3(C)[C@]2(C(=O)CCl)O1 | 9.64% |  |
| CC[C@H]1OC(=O)[C@H](C)[C@@H](O[C@H]2C[C@@](C)(OC)[C@@H](O)[C@H](C)O2)[C@H](C)[C@@H](O[C@@H]2O[C@H](C)C[C@H](N(C)C)[C@H]2O)[C@](C)(O)C[C@@H](C)CN(C)[C@H](C)[C@@H](O)[C@]1(C)O | -23.1% |  |
| CC(C)c1c(C(=O)Nc2ccccc2)c(-c2ccccc2)c(-c2ccc(F)cc2)n1CC[C@@H](O)C[C@@H](O)CC(=O)O | -20.9% and -15.4% |  |
| CC(=O)Oc1cccc(C)c1 | 17.7% |  |
| NC(=O)NC1NC(=O)NC1=O (stereo not given) | 10.7% |  |
